# Results as given in the supplement of paper PMC6288085.
# Counter-ions that a name gives are not always drawn. ± gives the uncertainty stated by the source.
# Tested on: Caenorhabditis elegans N2
# Experiment: food intake (mean delta OD600 / animal over 72 h) with 50 uM loxapine co-treatment (OD600 units per animal); higher = more food eaten (less suppression of loxapine-induced hyperphagia)
# Conditions: first compound 33 µM, loxapine concentration 50 µM
# Procedure: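 C. elegans N2 adults (FUDR-sterilised, day 1) in 96-well plates fed gamma-irradiated bacteria. Each library drug (MedChemExpress FDA-approved library) at 33 uM was combined with loxapine at 50 uM. Food intake was measured as bacterial clearance: the change in OD600 from day 1 to 72 h, normalised per animal (mean over 14-21 wells of about 10-12 worms). Drugs flagged for bacterial lysis or sickness were excluded by the authors.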
row,Structure (SMILES),food intake
1,FC(F)(F)C(Cl)Br (stereo not given) [halothane] + CN1CCN(C2=Nc3ccccc3Oc3ccc(Cl)cc32)CC1 [loxapine],0.0227 ± 0.0031
2,CN(CCOc1ccc(CC2SC(=O)NC2=O)cc1)c1ccccn1 (stereo not given) [rosiglitazone] + CN1CCN(C2=Nc3ccccc3Oc3ccc(Cl)cc32)CC1 [loxapine],0.0226 ± 0.0041
3,O=C(O)COC(=O)Cc1ccccc1Nc1c(Cl)cccc1Cl [aceclofenac] + CN1CCN(C2=Nc3ccccc3Oc3ccc(Cl)cc32)CC1 [loxapine],0.0221 ± 0.0083
4,O=C1N=C(O)NC1(c1ccccc1)c1ccccc1 [phenytoin (sodium)] + CN1CCN(C2=Nc3ccccc3Oc3ccc(Cl)cc32)CC1 [loxapine],0.0233 ± 0.0031
5,COc1ccc(CNc2nc(N3CCC[C@H]3CO)ncc2C(=O)NCc2ncccn2)cc1Cl [avanafil] + CN1CCN(C2=Nc3ccccc3Oc3ccc(Cl)cc32)CC1 [loxapine],0.023 ± 0.0037
6,NNC(=O)c1ccncc1 [isoniazid] + CN1CCN(C2=Nc3ccccc3Oc3ccc(Cl)cc32)CC1 [loxapine],0.0217 ± 0.0032
7,C#Cc1cccc(Nc2ncnc3cc(OCCOC)c(OCCOC)cc23)c1 [Erlotinib] + CN1CCN(C2=Nc3ccccc3Oc3ccc(Cl)cc32)CC1 [loxapine],0.0212 ± 0.0034
8,Fc1ccc([C@@H]2CCNC[C@H]2COc2ccc3c(c2)OCO3)cc1 [paroxetine (hydrochloride)] + CN1CCN(C2=Nc3ccccc3Oc3ccc(Cl)cc32)CC1 [loxapine],0.0221 ± 0.0043
9,CN1C2=CC(=O)/C(=N\NC(N)=O)C=C2CC1S(=O)(=O)O (stereo not given) [carbazochrome (sodium sulfonate)] + CN1CCN(C2=Nc3ccccc3Oc3ccc(Cl)cc32)CC1 [loxapine],0.0296 ± 0.0057
10,CCOc1ccccc1OCCN[C@H](C)Cc1ccc(OC)c(S(N)(=O)=O)c1 [tamsulosin] + CN1CCN(C2=Nc3ccccc3Oc3ccc(Cl)cc32)CC1 [loxapine],0.022 ± 0.0032
11,O=C(O)CCCCCCCC(=O)O [azelaic acid] + CN1CCN(C2=Nc3ccccc3Oc3ccc(Cl)cc32)CC1 [loxapine],0.0259 ± 0.018
12,Nc1nnc(-c2cccc(Cl)c2Cl)c(N)n1 [lamotrigine] + CN1CCN(C2=Nc3ccccc3Oc3ccc(Cl)cc32)CC1 [loxapine],0.0237 ± 0.008
13,C[N+](C)(C)CCCCCC[N+](C)(C)C [hexamethonium (bromide)] + CN1CCN(C2=Nc3ccccc3Oc3ccc(Cl)cc32)CC1 [loxapine],0.0215 ± 0.0099
14,CC(CCc1ccccc1)NCC(O)c1ccc(O)c(C(N)=O)c1 (stereo not given) [labetalol (hydrochloride)] + CN1CCN(C2=Nc3ccccc3Oc3ccc(Cl)cc32)CC1 [loxapine],0.0213 ± 0.0075
15,C[C@]12CC[C@@H]3c4ccc(O)cc4CC[C@H]3[C@@H]1CC[C@@H]2OC(=O)CCC1CCCC1 [estradiol (cypionate)] + CN1CCN(C2=Nc3ccccc3Oc3ccc(Cl)cc32)CC1 [loxapine],0.0224 ± 0.0087
16,CCc1nc(N)nc(N)c1-c1ccc(Cl)cc1 [pyrimethamine] + CN1CCN(C2=Nc3ccccc3Oc3ccc(Cl)cc32)CC1 [loxapine],0.0221 ± 0.003
17,O=C1NC(=O)C(c2ccccc2)(c2ccccc2)N1 [phenytoin] + CN1CCN(C2=Nc3ccccc3Oc3ccc(Cl)cc32)CC1 [loxapine],0.0218 ± 0.0037
18,Nc1ccn([C@@H]2CS[C@H](CO)O2)c(=O)n1 [lamivudine] + CN1CCN(C2=Nc3ccccc3Oc3ccc(Cl)cc32)CC1 [loxapine],0.0212 ± 0.003
19,Nc1nc(/C(=C/CC(=O)O)C(=O)N[C@@H]2C(=O)N3C(C(=O)O)=CCS[C@H]23)cs1 [ceftibuten (dihydrate)] + CN1CCN(C2=Nc3ccccc3Oc3ccc(Cl)cc32)CC1 [loxapine],0.0192 ± 0.0055
20,CCOC(=O)c1c(CSc2ccccc2)n(C)c2cc(Br)c(O)c(CN(C)C)c12 [arbidol (hydrochloride)] + CN1CCN(C2=Nc3ccccc3Oc3ccc(Cl)cc32)CC1 [loxapine],0.0227 ± 0.0057

row,Structure (SMILES),food intake
1,CC[C@@H]([C@H](C)O)n1ncn(-c2ccc(N3CCN(c4ccc(OC[C@@H]5CO[C@@](Cn6cncn6)(c6ccc(F)cc6F)C5)cc4)CC3)cc2)c1=O [Posaconazole] + CN1CCN(C2=Nc3ccccc3Oc3ccc(Cl)cc32)CC1 [loxapine],0.023 ± 0.0056
2,CN(C)CCC=C1c2ccccc2C=Cc2ccccc21 [cyclobenzaprine (hydrochloride)] + CN1CCN(C2=Nc3ccccc3Oc3ccc(Cl)cc32)CC1 [loxapine],0.0221 ± 0.0063
3,C#C[C@]1(O)CC[C@H]2[C@@H]3CCC4=CC(=O)CC[C@@H]4[C@H]3C(=C)C[C@@]21CC [etonogestrel] + CN1CCN(C2=Nc3ccccc3Oc3ccc(Cl)cc32)CC1 [loxapine],0.0244 ± 0.012
4,C#C[C@]1(O)CC[C@H]2[C@@H]3CCc4cc(OC)ccc4[C@H]3CC[C@@]21C [mestranol] + CN1CCN(C2=Nc3ccccc3Oc3ccc(Cl)cc32)CC1 [loxapine],0.0204 ± 0.0018
5,Cc1ccc(Nc2nccc(N(C)c3ccc4c(C)n(C)nc4c3)n2)cc1S(N)(=O)=O [pazopanib (hydrochloride)] + CN1CCN(C2=Nc3ccccc3Oc3ccc(Cl)cc32)CC1 [loxapine],0.0206 ± 0.0053
6,CN(Cc1cnc2nc(N)nc(N)c2n1)c1ccc(C(=O)N[C@@H](CCC(=O)O)C(=O)O)cc1 [methotrexate] + CN1CCN(C2=Nc3ccccc3Oc3ccc(Cl)cc32)CC1 [loxapine],0.0222 ± 0.0022
7,CC1CNc2c(cccc2S(=O)(=O)N[C@@H](CCCNC(=N)N)C(=O)N2CC[C@@H](C)C[C@@H]2C(=O)O)C1 (stereo not given in full) [argatroban (monohydrate)] + CN1CCN(C2=Nc3ccccc3Oc3ccc(Cl)cc32)CC1 [loxapine],0.0229 ± 0.002
8,CCc1c2c(nc3ccc(OC(=O)N4CCC(N5CCCCC5)CC4)cc13)-c1cc3c(c(=O)n1C2)COC(=O)[C@]3(O)CC [Irinotecan] + CN1CCN(C2=Nc3ccccc3Oc3ccc(Cl)cc32)CC1 [loxapine],0.022 ± 0.003
9,CC1=C(C)C(=O)C(C(CCCCCC(=O)O)c2ccccc2)=C(C)C1=O (stereo not given) [seratrodast] + CN1CCN(C2=Nc3ccccc3Oc3ccc(Cl)cc32)CC1 [loxapine],0.0265 ± 0.0088
10,CS(=O)(=O)c1ccc([C@@H](O)[C@@H](CO)NC(=O)C(Cl)Cl)cc1 [thiamphenicol] + CN1CCN(C2=Nc3ccccc3Oc3ccc(Cl)cc32)CC1 [loxapine],0.0228 ± 0.0025
11,C[C@@H]1CCN(C(=O)CC#N)C[C@@H]1N(C)c1ncnc2[nH]ccc12 [tofacitinib (citrate)] + CN1CCN(C2=Nc3ccccc3Oc3ccc(Cl)cc32)CC1 [loxapine],0.0227 ± 0.0047
12,CCOC(N)=O [urethane] + CN1CCN(C2=Nc3ccccc3Oc3ccc(Cl)cc32)CC1 [loxapine],0.0215 ± 0.0029
13,CCOC(=O)C(C)(C)Oc1ccc(Cl)cc1 [clofibrate] + CN1CCN(C2=Nc3ccccc3Oc3ccc(Cl)cc32)CC1 [loxapine],0.0218 ± 0.0033
14,O=C1CC2(CCCC2)CC(=O)N1CCCCN1CCN(c2ncccn2)CC1 [buspirone (hydrochloride)] + CN1CCN(C2=Nc3ccccc3Oc3ccc(Cl)cc32)CC1 [loxapine],0.0245 ± 0.0044
15,COC(=O)/C=C/C(=O)OC [dimethyl fumarate] + CN1CCN(C2=Nc3ccccc3Oc3ccc(Cl)cc32)CC1 [loxapine],0.0218 ± 0.0043
16,CN1CCCC(n2nc(Cc3ccc(Cl)cc3)c3ccccc3c2=O)CC1 (stereo not given) [azelastine (hydrochloride)] + CN1CCN(C2=Nc3ccccc3Oc3ccc(Cl)cc32)CC1 [loxapine],0.0226 ± 0.0035
17,CN(CCOc1ccc(CC2SC(=O)NC2=O)cc1)c1ccccn1 (stereo not given) [rosiglitazone (maleate)] + CN1CCN(C2=Nc3ccccc3Oc3ccc(Cl)cc32)CC1 [loxapine],0.0207 ± 0.002
18,NNc1nncc2ccccc12 [hydralazine (hydrochloride)] + CN1CCN(C2=Nc3ccccc3Oc3ccc(Cl)cc32)CC1 [loxapine],0.022 ± 0.017
19,CC[C@@H](CO)NCCN[C@@H](CC)CO [ethambutol (dihydrochloride)] + CN1CCN(C2=Nc3ccccc3Oc3ccc(Cl)cc32)CC1 [loxapine],0.024 ± 0.0019
20,CC(=O)NCCCS(=O)(=O)O [Acamprosate (calcium)] + CN1CCN(C2=Nc3ccccc3Oc3ccc(Cl)cc32)CC1 [loxapine],0.023 ± 0.0036
